“And” between values parts separate entries of the source, which are not always exact repeats. Identical values can stand only once. The whole screen tested about 260,000 compounds, of which about 1,500 (0.58%) were called active. Another 5% or so got no clear call; they are omitted.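 Rule for the calls: active = inhibition above a set limit at one or more doses, reproduced on every date tested; inconclusive = results disagree between test dates, or hit never tested in dose response; inactive = the rest.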 The list is a sample of the results. Potency and affinity values are given separately.
biological target: Virion infectivity factor (Human immunodeficiency virus type 1 group M subtype B (isolate BH10)) + Virion infectivity factor (Human immunodeficiency virus type 1 group M subtype B (isolate BRU/LAI)) + Virion infectivity factor (Human immunodeficiency virus type 1 group M subtype B (isolate PCV12)) + Virion infectivity factor (Human immunodeficiency virus type 1 group M subtype B (isolate HXB2)) + DNA dC->dU-editing enzyme APOBEC-3G (Homo sapiens) (UniProt P69720+P69721+P69722+P69723+Q9HC16); assay: inhibitors of Vif binding to APOBEC3G peptide, primary screen, biochemical, TR-FRET, GST-Vif 1-94, biotin-A3G peptide, dose response retest (AID 1117319); conditions: hits give high values;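 note: Vif residues 1-94 fused to GST binding biotinylated APOBEC3G peptide 110-148; 0% = full assay without inhibitor and 100% = GST in place of GST-Vif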

inhibition, inactive:
Cc1ccc(C)c2[nH]c(=O)c(CCNC(=O)c3cc4ccccc4o3)cc12 24.9%, O=C(Cc1ccccc1)NC1CCN(C(=O)c2ccc([N+](=O)[O-])cc2)CC1 -1.3%, CCOc1ccccc1CN1CCN(Cc2csc(C(C)=O)c2)CC1CCO (centres undefined) 3.88%, Nc1nonc1C(=O)N/N=C/c1ccc(-c2cccc([N+](=O)[O-])c2)o1 -3.49%, Cc1cc([N+](=O)[O-])c(C)cc1-c1ccc(/C=N/NC(=O)Cn2nnnc2N)o1 9.49%, C=CCN1C(=O)C(CC(=O)Nc2ccc(C)cc2)SC1=Nc1c(C)n(C)n(-c2ccccc2)c1=O (centres undefined) 4.69%, O=C(Cc1c(F)cccc1Cl)NCc1cccnc1 -4.5%, CC(=O)Nc1ccc(OCC(O)CN2CCN(c3ccc(Cl)cc3)CC2)cc1 (centres undefined) 22.8%, Cc1ccc(SCCCCN2C(=O)NC(C)(C)C2=O)cc1 -3.51%, CC1(C)NC(=O)N(CCSc2ccc(Cl)cc2)C1=O -1.11%, CCc1cccc(CC)c1NC(=O)C(NS(=O)(=O)c1cccs1)c1ccccc1 (centres undefined) 9.9%, CCOC(=O)C1=C(COC(=O)c2ccc(Cl)nc2)NC(=O)NC1C (centres undefined) 5.43%, O=C(O)CCCCCCCCCCC1CCC(O)C1O (centres undefined) -4.99%, CC1NC(=O)NC1CCCCC(=O)O (centres undefined) 3.51%, CC(=O)N(c1ccccc1C)c1ccccc1C -4.05%, CSCCC(NC(=O)c1ccccc1)C(=O)NCCCSc1ccccc1 (centres undefined) -3.49%, O=C(CCC1CCCC1)NNC(=O)c1ccccc1O -4.22%, COc1ccc(CCNC(=O)COc2ccc(S(=O)(=O)N3CCCC3)cc2)cc1 -4.34%, CC(C)NS(=O)(=O)c1ccc(OCC(=O)NCCC2=CCCCC2)cc1 2.83%, Cc1nnc(SCC(=O)N2CCN(S(=O)(=O)c3ccccc3)CC2)s1 -8.25%, CCc1ccc(/C=N/n2c(C3CCCCC3)n[nH]c2=S)cc1 -5.47%, CC(C)(CO)NCc1cc(Br)ccc1OCc1ccccc1 -4.77%, CCC1=NN2C(=N)/C(=C\c3ccc(OCCOc4ccc(NC(C)=O)cc4)c(OC)c3)C(=O)N=C2S1 -0.34%, COc1ccc(OC)c(N)c1 14.5%, COc1ccc(C(=O)c2ccc(OC)cc2O)c(O)c1 4.6%, CCOC(=O)Cc1ncccc1C(=O)Nc1ccc(Oc2ccccc2)cc1 -1.5%, COc1ccc(C(=O)NCc2nnc(SCC(=O)Nc3nc4ccc(C)cc4s3)o2)cc1OC 9%, COc1ccc(C(=O)NCc2nnc(SCC(=O)Nc3nc4ccccc4s3)o2)cc1OC 0.33%, Cc1ccc(CSc2nc3ccncc3n2CC(=O)Nc2cc(C)cc(C)c2)cc1 -48.6%, Cc1sc2ncnc(NCc3ccco3)c2c1C 23.1%, Cc1sc2ncnc(SCC(=O)NC(=O)NCc3ccco3)c2c1C -3.92%, COc1ccc2c(c1)CC(C1(O)C(=O)N(C)c3ccccc31)C2=O (centres undefined) -5.17%, Cc1ccc(NC(=O)Nc2ccc3c(c2)nc(C)n3C)cc1 66.9%, CC(=O)c1ccc(NC(=O)Nc2ccc3c(c2)nc(C)n3C)cc1 11.4%, COc1ccc(NC(=O)CN(C)C(=O)CSc2nc3ccccc3s2)cc1 -0.85%, Cc1ccc(-n2nc3c(c2NC(=O)c2ccc(Br)o2)CSC3)c(C)c1 17%, Cc1ccccc1-n1nc2c(c1NC(=O)c1ccc(Br)o1)CSC2 17.6%, COc1ccc(NC(=O)COC(=O)c2ccc(S(=O)(=O)N3CC(C)CC(C)C3)cc2)cc1OC (centres undefined) 0.85%, CC(=O)Nc1ccc(S(=O)(=O)Nc2nc3ccccc3nc2Nc2cccc(O)c2)cc1 6.78%, CC(=O)Nc1ccc(Nc2nc3ccccc3nc2NS(=O)(=O)c2ccccc2)cc1 17.2%, CC(=O)Nc1ccc(S(=O)(=O)Nc2nc3ccccc3nc2Nc2ccc(S(N)(=O)=O)cc2)cc1 23.8%, CC(=O)Nc1ccc(S(=O)(=O)Nc2nc3ccccc3nc2Nc2ccc(O)cc2)cc1 -3.02%, Cc1ccc(NC(=O)CS(=O)(=O)c2c[nH]c3ccccc23)c(C)c1 -0.62%, COCCNC(=S)N/N=C(\C)CCc1ccc2c(c1)OCO2 3.32%, Cc1cc(NC(=O)/C=C/c2ccco2)ccc1NC(=O)c1ccccc1 11.7%, COc1ccc(/C=C/C(=O)NNC(=O)c2cc(C)oc2C)cc1 1.71%, Cc1ccc(O)c(NC(=S)NC(=O)/C=C/c2ccco2)c1 -4.52%, O=C(/C=C/c1ccco1)Nc1ccccc1C(=O)Nc1cccc(C(=O)O)c1 30.8%, COc1cccc(NC(=S)NC(=O)/C=C/c2ccco2)c1 28.1%, CC(=O)c1ccc(NC(=S)NC(=O)/C=C/c2ccco2)cc1 9.46%, O=C(/C=C/c1ccco1)NC(=S)Nc1ccccc1 10.3%, Cc1cc(C(=O)NNC(=O)/C=C/c2ccccc2Cl)c(C)o1 -12.6%, COc1cc(OC)cc(C(=O)NCC(=O)OCc2nc3ccccc3s2)c1 5.21%, COC(=O)C(NC(=O)c1ccccc1)(Nc1cc(C)cc(C)n1)C(F)(F)F (centres undefined) -5.13%, COc1ccc(CN2C(=O)C(CC(=O)NCCCCc3ccccc3)CC(C(=O)N(C(C)C)C(C)C)=C2C)cc1 (centres undefined) 6.93%, CN(Cc1ccccc1)C(=O)CCC(=O)N(C)Cc1ccccc1 0.41%, C=CCNc1nc2c(c(=O)[nH]c(=O)n2C)n1Cc1cccc(C)c1 -3.73%, CCN(CC)CCOC(=O)c1ccc(NC(=O)COc2cc(=O)n(CC)c3ccccc23)cc1 3.06% and 4.99%, COCCCN1C(=O)c2ccc(C(=O)NCc3ccco3)cc2C1=O 1.46%
